Many of the other results were omitted from the sample, so hits are more common in it than they were.
TTR transcr act = TTR transcription activators in neuroblastoma reporter cells, primary screen, cell-based, luminescence, SH-SY5Y, TTR promoter Gaussia luciferase | 92,000 tested, 1.3% active | activation, % at 16.7 µM | 100% = recombinant luciferase protein wells;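 active = activation above the mean of all tested compounds plus 3 SD, cut at about 9.5% in these data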;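 also: cells exposed to compounds for one day before reading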
Large screens that a line does not name were inactive.

COC(=O)[C@]12C[C@H](CC(=O)NCC34CC5CC(CC(C5)C3)C4)C(=O)N(Cc3cccc4ccccc34)C1=C[C@H](C(C)C)O[C@@H]2C1CC1	none
N#Cc1cc(-c2cccc(Cl)c2)c[nH]c1=O	TTR transcr act 12.9
Nc1ncnc2c1ncn2[C@@H]1O[C@H](C(=O)NCC2CCN(Cc3ccccc3)CC2)[C@@H](O)[C@H]1O	none
CC(=O)c1sc2nsc(SCCN3CCCC3)c2c1N	none
Cc1cc(C)cc(OCC(=O)NNC(=O)c2ccoc2C)c1	none
CCN(CC)S(=O)(=O)c1ccc(NS(=O)(=O)c2cccc(C)c2)cc1	TTR transcr act 10.0
CN1C(=O)CSc2ccc(NC(=O)N3CCc4ccccc43)cc21	none
CC(C)Cn1c(=O)cc(N2CCN(c3cccc(C(F)(F)F)c3)CC2)[nH]c1=O	none
COc1cccc(NC(=O)Nc2c(-c3ccc(C(F)(F)F)cc3)nc3ncccn23)c1	none
Cc1ccc(S(=O)(=O)N2CCN(C3CC4CCC3C4)CC2)cc1 (configuration not stated)	none
CCOC(=O)[C@H]1[C@H]2COc3cc(OC)ccc3[C@@H]2N2C(=O)c3c(C)cc(C)cc3NC(=O)[C@@]12C	none
CC1CCN(C(=O)C2CCCN(S(=O)(=O)c3ccc4c(c3)CC(C)N4C(=O)C3CC3)C2)CC1 (configuration not stated)	none
COc1cc(C(=O)NCCC(=O)NCCCN2CCCCC2)cc(OC)c1OC	TTR transcr act 20
COCCNS(=O)(=O)c1cc(OC)c(Cl)cc1Cl	none
CSc1ncccc1C(=O)OCc1ccccc1F	none
CCCCNC(=O)O[C@H]1CC[C@@]23CCCN2C(=O)CCC[C@H]3[C@H]1CCC	none
Cc1cccc(NC(=O)OC2CC3CC2[C@H]2CCCCN2C3)c1 (some centres not stated)	none
CCOc1ccccc1N1CCN(C(=S)NCc2ccc(Cl)cc2)CC1	none
CC(C)n1c(C(F)(F)F)nc2cc(C(=O)N3CCCCC3)ccc21	none
C[C@@H](NC(=O)c1nc[nH]c1C(=O)NCC(=O)OC(C)(C)C)c1ccccc1	none
CC1=C(C(=O)OCc2ccccc2)C(c2ccccc2Cl)NC(=O)N1C (configuration not stated)	none
CCc1ccc(-n2ncc(Cl)c(Oc3ccc(OC)cc3)c2=O)cc1	none
COc1ccccc1CNC(=O)CN1C(=O)NC2(CCCCCC2)C1=O	none
O=Cc1cc(-c2ccccc2)[nH]c1-c1ccccc1	none
COc1cc(C(=O)NCCC(=O)NCCc2ccc(Cl)cc2)cc(OC)c1OC	none
O=C(Nc1ccc2c(c1)Cc1ccccc1-2)NC1CCCCN(Cc2ccc(Cl)cc2)C1=O (configuration not stated)	none
CC(=O)Nc1ccc(C(=O)OCC(=O)Nc2c(F)cccc2F)cc1	none
Cc1onc(C(=O)N2CCN(C(c3ccc(F)cc3)c3ccc(F)cc3)CC2)c1[N+](=O)[O-]	none
O=C(c1ccc2c(c1)OCO2)N1CCN(c2ccccc2)CC1	none
O=C(O)Cc1n[nH]c(=O)c2ccccc12	none
CCOc1ccc(N2CC(C(=O)Nc3cccnc3)CC2=O)cc1 (configuration not stated)	none
O=C(NCc1ccc(OC(F)(F)F)cc1)c1cc(-c2ccccc2)nn1CC1CC(c2cccnc2)=NO1 (configuration not stated)	none
CCOC(=O)c1c(C)n(C)c2ccc(OCC(O)CN3CCCCCC3)cc12 (configuration not stated)	none
Cc1ccc2c(N)c(C#N)sc2n1	TTR transcr act 27
O=C(NC(=S)N1CCOCC1)C12CCC3CC(CC(C3)C1)C2	none
CCOc1ccc(-c2nc(CSCC(=O)NC3CCC3)c(C)o2)cc1	none
S=C(c1nc2ccccc2[nH]1)N1CCOCC1	TTR transcr act 10.0
CCn1c(SCC(=O)Nc2ccc(N(C)C)cc2)nnc1-c1cccc(C)c1	TTR transcr act 28.2
O=C(CN1CCOCC1)Nc1ccc(-c2nc3ccccc3[nH]2)cc1	none
S=C(Nc1ccc(Br)cc1)OCCN1CCCC12CCC(c1ccccc1)CC2 (configuration not stated)	none
COc1ccc(Cl)cc1C(=O)O/N=C(\N)c1ccncc1	none
Cc1cc(C(=O)OCC(=O)Nc2cccc(S(=O)(=O)N3CCOCC3)c2)c(C)o1	none
O=C(Cc1cccc(NC(=O)C2CCN(S(=O)(=O)c3cccc([N+](=O)[O-])c3)CC2)c1)Nc1cccc(C(=O)N2CCOCC2)c1	none
O=S1(=O)c2c(cccc2N2CC[C@@H](O)C2)O[C@@H]2CCN1C2	none
Cc1ccc(C)c(NC(=S)N(Cc2cccc(Br)c2)CC2CCC(C(=O)O)CC2)c1 (configuration not stated)	none
COc1cc(CC(=O)NCC2COc3ccccc3O2)cc(OC)c1OC (configuration not stated)	none
O=C1c2ccccc2C(=O)N1CC#CCN1CCN(C(c2ccccc2)c2ccccc2)CC1	TTR transcr act 11
COC(=O)c1cc(COC(=O)c2cccnc2SC)oc1C	TTR transcr act 40.8

High-throughput results deposited in PubChem by The Scripps Research Institute Molecular Screening Center.
